Source: the supplement of paper PMC10849652
The full data set covers some 7,900 targets. This sample favours those with a hit. About 0.6% of all pairs of compound and target were hits.

Columns and labels:
Experiment in all cases: log2 fold change, soluble protein after heating vs DMSO (PISA); higher = thermal stabilisation; K562 cells, 10 uM, 30 min; active = over 0.2 and 3.5 SD of the protein, either way, in both replicates (recomputed)
saracatinib = compound: CN1CCN(CCOc2cc(OC3CCOCC3)c3c(Nc4c(Cl)ccc5c4OCO5)ncnc3c2)CC1 [saracatinib]
Outline: (§1)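 K562 cells at 2×10^6 cells/mL were treated with 10 μM compound for 30 min. Aliquots were heated for 3 min across 48°C-58°C, pooled, and extracted in PBS with 0.5% NP-40 at 4°C; soluble protein was the supernatant after 21,000xg for 90 min. Soluble protein was quantified by TMTpro 16plex LC-MS/MS with channel sums equalised, and reported as log2 fold change in thermal stability against DMSO controls, with values from duplicates.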

sotrastaurin = compound: CN1CCN(c2nc(C3=C(c4c[nH]c5ccccc45)C(=O)NC3=O)c3ccccc3n2)CC1 [sotrastaurin]
Outline: as §1

alvocidib = compound: CN1CC[C@H](c2c(O)cc(O)c3c(=O)cc(-c4ccccc4Cl)oc23)[C@H](O)C1 [alvocidib]
Outline: as §1

Tubastatin A = compound: CN1CCc2c(c3ccccc3n2Cc2ccc(C(=O)NO)cc2)C1 [Tubastatin A]
Outline: as §1

[1] = compound: CNC(=O)C1=CC=CC=C1NC2=NC(=NC=C2Cl)NC3=C(C=C(C=C3)N4CCOCC4)OC
Outline: as §1

defactinib = compound: CNC(=O)c1ccc(Nc2ncc(C(F)(F)F)c(NCc3nccnc3N(C)S(C)(=O)=O)n2)cc1 [defactinib]
Outline: as §1

rucaparib = compound: CNCc1ccc(-c2[nH]c3cc(F)cc4c3c2CCNC4=O)cc1 [rucaparib]
Outline: as §1

[2] = compound: CNc1nc(-c2ccc3c(N)n[nH]c3c2)cc(N2C[C@@H](C(=O)NC3CCCCC3)CC[C@H]2C)n1
Outline: as §1

encorafenib = compound: COC(=O)N[C@@H](C)CNc1nccc(-c2cn(C(C)C)nc2-c2cc(Cl)cc(NS(C)(=O)=O)c2F)n1 [encorafenib]
Outline: as §1

[3] = compound: COC(=O)[C@H](CCSC)NC(=O)C1=C(C=C(C=C1)NC[C@H](CS)N)C2=CC=CC=C2
Outline: as §1

[4] = compound: COC1=CC=C(C=C1)CN2C=CC3=C2C=C(C=C3)C(=O)NO
Outline: as §1

filanesib = compound: CON(C)C(=O)N1N=C(c2cc(F)ccc2F)S[C@@]1(CCCN)c1ccccc1 [filanesib]
Outline: as §1

zotarolimus = compound: CO[C@H]1C[C@@H]2CC[C@@H](C)[C@@](O)(O2)C(=O)C(=O)N2CCCC[C@H]2C(=O)O[C@H]([C@H](C)C[C@@H]2CC[C@H](n3cnnn3)[C@H](OC)C2)CC(=O)[C@H](C)/C=C(\C)[C@@H](O)[C@@H](OC)C(=O)[C@H](C)C[C@H](C)/C=C/C=C/C=C/1C [zotarolimus]
Outline: as §1

idasanutlin = compound: COc1cc(C(=O)O)ccc1NC(=O)[C@@H]1N[C@@H](CC(C)(C)C)[C@](C#N)(c2ccc(Cl)cc2F)[C@H]1c1cccc(Cl)c1F [idasanutlin]
Outline: as §1

alisertib = compound: COc1cc(Nc2ncc3c(n2)-c2ccc(Cl)cc2C(c2c(F)cccc2OC)=NC3)ccc1C(=O)O [alisertib]
Outline: as §1

[5] = compound: COc1cc2nc(-c3cc(F)ccc3O)nc(N[C@@H]3CNC[C@H]3C(C)(C)O)c2cc1OC
Outline: as §1

gefitinib = compound: COc1cc2ncnc(Nc3ccc(F)c(Cl)c3)c2cc1OCCCN1CCOCC1 [gefitinib]
Outline: as §1

[6] = compound: COc1cccc2cc(-c3nc([C@H]4CC[C@H](C(=O)O)CC4)n4ncnc(N)c34)[nH]c12
Outline: as §1

lapatinib = compound: CS(=O)(=O)CCNCc1ccc(-c2ccc3ncnc(Nc4ccc(OCc5cccc(F)c5)c(Cl)c4)c3c2)o1 [lapatinib]
Outline: as §1

pictilisib = compound: CS(=O)(=O)N1CCN(Cc2cc3nc(-c4cccc5[nH]ncc45)nc(N4CCOCC4)c3s2)CC1 [pictilisib]
Outline: as §1

Measured: log2 fold change

CDC42EP1 (UniProt Q00587)
UniProt Q00587, sequence (Q00587 whole entry, looked up): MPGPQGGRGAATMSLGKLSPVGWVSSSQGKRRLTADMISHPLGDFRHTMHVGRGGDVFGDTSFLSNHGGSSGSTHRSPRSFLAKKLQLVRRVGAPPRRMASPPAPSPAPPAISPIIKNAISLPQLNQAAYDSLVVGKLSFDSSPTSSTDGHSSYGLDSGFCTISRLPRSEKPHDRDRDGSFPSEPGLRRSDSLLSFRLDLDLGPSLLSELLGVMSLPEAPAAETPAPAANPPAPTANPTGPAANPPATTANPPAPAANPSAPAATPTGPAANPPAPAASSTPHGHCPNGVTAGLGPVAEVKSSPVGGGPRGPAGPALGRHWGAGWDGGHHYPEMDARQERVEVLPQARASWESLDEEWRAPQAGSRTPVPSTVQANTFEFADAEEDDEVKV
active: [5] -0.492
inactive: saracatinib -0.017 | sotrastaurin 0.025 | alvocidib -0.146 | Tubastatin A 0.001 | [1] -0.303 | defactinib -0.144 | rucaparib -0.002 | [2] 0.016 | encorafenib -0.017 | [3] 0.007 | [4] -0.139 | filanesib -0.07 | zotarolimus 0.014 | idasanutlin 0 | alisertib 0 | gefitinib 0.087 | [6] -0.057 | lapatinib -0.015 | pictilisib -0.143

COQ7 (UniProt Q99807)
UniProt Q99807, sequence (Q99807 whole entry, looked up): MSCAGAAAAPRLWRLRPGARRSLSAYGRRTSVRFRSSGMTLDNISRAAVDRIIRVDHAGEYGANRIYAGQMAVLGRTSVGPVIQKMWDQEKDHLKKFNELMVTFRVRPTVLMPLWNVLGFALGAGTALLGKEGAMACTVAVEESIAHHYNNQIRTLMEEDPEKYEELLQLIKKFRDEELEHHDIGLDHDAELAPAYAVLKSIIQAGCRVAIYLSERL
inactive: saracatinib 0.024 | sotrastaurin 0.055 | alvocidib 0.009 | Tubastatin A -0.009 | [1] 0.043 | defactinib 0.03 | rucaparib -0.062 | [2] -0.028 | encorafenib -0.058 | [3] 0.059 | [4] 0.001 | filanesib -0.098 | zotarolimus -0.081 | idasanutlin 0.026 | alisertib 0.115 | [5] 0.011 | gefitinib 0.055 | [6] 0.031 | lapatinib 0.042 | pictilisib 0.074

CERT isoform 3 (UniProt Q9Y5P4)
inactive: saracatinib 0.033 | sotrastaurin 0.014 | alvocidib 0.002 | Tubastatin A -0.105 | [1] 0.131 | defactinib -0.097 | rucaparib -0.009 | [2] 0.116 | encorafenib -0.015 | [3] 0.047 | [4] -0.025 | filanesib 0.001 | zotarolimus 0.2 | idasanutlin -0.145 | alisertib -0.064 | [5] -0.201 | gefitinib 0.157 | [6] -0.004 | lapatinib 0.247 | pictilisib 0.186

C4A (UniProt P0C0L4)
inactive: saracatinib 0.108 | sotrastaurin 0.268 | alvocidib 0.052 | Tubastatin A -0.039 | [1] -0.021 | defactinib 0.072 | rucaparib -0.075 | [2] -0.188 | encorafenib -0.047 | [3] -0.039 | [4] 0.042 | filanesib 0.014 | idasanutlin 0.068 | alisertib -0.005 | [5] 0.001 | gefitinib -0.198 | [6] 0.175 | lapatinib -0.078 | pictilisib -0.291
active: zotarolimus -0.615

CIT isoform 4 (UniProt O14578)
UniProt O14578, sequence (O14578 whole entry, looked up): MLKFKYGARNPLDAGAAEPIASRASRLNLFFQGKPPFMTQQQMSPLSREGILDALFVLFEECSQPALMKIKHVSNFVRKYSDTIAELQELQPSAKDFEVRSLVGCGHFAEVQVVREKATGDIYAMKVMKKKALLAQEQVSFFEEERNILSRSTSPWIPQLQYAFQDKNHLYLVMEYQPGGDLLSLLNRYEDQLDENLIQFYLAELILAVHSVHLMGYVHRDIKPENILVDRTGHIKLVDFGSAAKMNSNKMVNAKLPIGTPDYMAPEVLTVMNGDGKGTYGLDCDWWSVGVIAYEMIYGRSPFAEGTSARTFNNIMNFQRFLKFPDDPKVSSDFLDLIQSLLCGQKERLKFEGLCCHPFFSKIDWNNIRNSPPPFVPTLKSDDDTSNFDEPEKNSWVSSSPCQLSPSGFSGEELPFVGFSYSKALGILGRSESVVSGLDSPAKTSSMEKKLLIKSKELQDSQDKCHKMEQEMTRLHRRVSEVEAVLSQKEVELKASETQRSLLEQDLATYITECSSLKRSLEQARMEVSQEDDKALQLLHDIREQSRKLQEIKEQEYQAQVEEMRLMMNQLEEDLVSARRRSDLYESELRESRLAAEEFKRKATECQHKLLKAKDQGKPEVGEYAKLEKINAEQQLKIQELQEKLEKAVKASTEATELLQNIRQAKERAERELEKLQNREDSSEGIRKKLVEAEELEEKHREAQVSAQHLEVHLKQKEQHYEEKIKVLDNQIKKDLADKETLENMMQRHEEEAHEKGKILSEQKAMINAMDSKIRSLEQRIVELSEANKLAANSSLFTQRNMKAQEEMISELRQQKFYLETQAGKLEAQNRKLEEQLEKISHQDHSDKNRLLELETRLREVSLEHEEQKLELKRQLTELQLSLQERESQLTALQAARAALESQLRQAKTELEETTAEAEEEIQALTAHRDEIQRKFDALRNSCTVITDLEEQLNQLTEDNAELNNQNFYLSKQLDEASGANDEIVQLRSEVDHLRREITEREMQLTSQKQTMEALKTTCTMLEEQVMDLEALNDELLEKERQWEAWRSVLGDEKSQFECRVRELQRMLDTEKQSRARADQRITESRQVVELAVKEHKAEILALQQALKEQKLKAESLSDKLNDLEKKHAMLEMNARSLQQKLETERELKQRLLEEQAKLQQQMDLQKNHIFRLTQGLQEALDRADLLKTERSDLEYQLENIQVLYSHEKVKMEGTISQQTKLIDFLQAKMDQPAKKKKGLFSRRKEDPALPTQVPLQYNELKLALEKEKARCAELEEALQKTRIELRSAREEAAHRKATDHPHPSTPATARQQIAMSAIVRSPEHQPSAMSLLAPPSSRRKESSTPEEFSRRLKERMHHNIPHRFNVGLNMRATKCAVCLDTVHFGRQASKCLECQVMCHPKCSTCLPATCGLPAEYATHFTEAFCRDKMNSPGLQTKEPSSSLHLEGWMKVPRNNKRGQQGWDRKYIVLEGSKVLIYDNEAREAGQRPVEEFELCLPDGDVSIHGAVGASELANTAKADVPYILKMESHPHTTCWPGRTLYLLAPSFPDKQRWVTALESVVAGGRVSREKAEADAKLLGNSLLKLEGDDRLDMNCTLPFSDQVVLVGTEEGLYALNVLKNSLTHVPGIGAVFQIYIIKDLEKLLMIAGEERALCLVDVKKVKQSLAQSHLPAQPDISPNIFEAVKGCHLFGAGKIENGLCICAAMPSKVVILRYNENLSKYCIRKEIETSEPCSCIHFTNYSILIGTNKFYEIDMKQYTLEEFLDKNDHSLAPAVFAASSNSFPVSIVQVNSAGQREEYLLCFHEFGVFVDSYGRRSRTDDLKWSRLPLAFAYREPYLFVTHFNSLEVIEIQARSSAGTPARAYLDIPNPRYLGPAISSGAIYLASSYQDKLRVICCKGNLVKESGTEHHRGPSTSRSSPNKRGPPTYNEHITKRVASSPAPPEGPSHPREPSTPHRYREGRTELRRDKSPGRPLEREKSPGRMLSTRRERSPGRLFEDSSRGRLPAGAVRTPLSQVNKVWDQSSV
active: [5] -0.228
inactive: saracatinib -0.044 | sotrastaurin -0.033 | alvocidib 0.001 | Tubastatin A 0.074 | [1] 0.054 | defactinib -0.034 | rucaparib -0.202 | [2] -0.055 | encorafenib -0.025 | [3] -0.001 | [4] -0.099 | filanesib 0.055 | zotarolimus -0.003 | idasanutlin 0.027 | alisertib -0.036 | gefitinib -0.12 | [6] -0.06 | lapatinib 0.031 | pictilisib -0.044

COX6B1 (UniProt P14854)
UniProt P14854, sequence (P14854 whole entry, looked up): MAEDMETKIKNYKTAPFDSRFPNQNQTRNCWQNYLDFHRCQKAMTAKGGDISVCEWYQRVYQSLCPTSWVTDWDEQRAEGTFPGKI
inactive: saracatinib 0.024 | sotrastaurin -0.012 | alvocidib 0.039 | Tubastatin A -0.069 | [1] 0.015 | defactinib -0.023 | rucaparib 0.022 | [2] -0.061 | encorafenib -0.043 | [3] 0.008 | [4] -0.08 | filanesib 0.003 | zotarolimus 0.012 | idasanutlin 0 | alisertib 0.007 | [5] 0.045 | gefitinib 0.036 | [6] 0.019 | lapatinib -0.026 | pictilisib 0.002

CFAP36 isoform 2 (UniProt Q96G28)
UniProt Q96G28, sequence (Q96G28 whole entry, looked up): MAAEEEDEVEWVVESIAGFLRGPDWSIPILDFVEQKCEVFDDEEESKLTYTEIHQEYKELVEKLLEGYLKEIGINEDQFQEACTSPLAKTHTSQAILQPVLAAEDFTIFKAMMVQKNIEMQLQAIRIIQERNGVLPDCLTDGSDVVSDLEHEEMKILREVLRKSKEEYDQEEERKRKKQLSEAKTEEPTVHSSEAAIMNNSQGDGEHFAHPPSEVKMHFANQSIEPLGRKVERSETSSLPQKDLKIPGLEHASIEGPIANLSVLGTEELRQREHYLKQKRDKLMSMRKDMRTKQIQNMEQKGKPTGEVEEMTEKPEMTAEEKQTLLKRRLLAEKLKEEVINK
inactive: saracatinib -0.01 | sotrastaurin -0.023 | alvocidib -0.132 | Tubastatin A 0.116 | [1] 0.1 | defactinib 0.13 | rucaparib 0.064 | [2] -0.058 | encorafenib 0.053 | [3] 0.05 | [4] 0.12 | filanesib 0.055 | zotarolimus 0.162 | idasanutlin -0.02 | alisertib -0.049 | [5] 0.001 | [6] 0.019 | lapatinib 0.082 | pictilisib 0.241

CRLF3 (UniProt Q8IUI8)
UniProt Q8IUI8, sequence (Q8IUI8 whole entry, looked up): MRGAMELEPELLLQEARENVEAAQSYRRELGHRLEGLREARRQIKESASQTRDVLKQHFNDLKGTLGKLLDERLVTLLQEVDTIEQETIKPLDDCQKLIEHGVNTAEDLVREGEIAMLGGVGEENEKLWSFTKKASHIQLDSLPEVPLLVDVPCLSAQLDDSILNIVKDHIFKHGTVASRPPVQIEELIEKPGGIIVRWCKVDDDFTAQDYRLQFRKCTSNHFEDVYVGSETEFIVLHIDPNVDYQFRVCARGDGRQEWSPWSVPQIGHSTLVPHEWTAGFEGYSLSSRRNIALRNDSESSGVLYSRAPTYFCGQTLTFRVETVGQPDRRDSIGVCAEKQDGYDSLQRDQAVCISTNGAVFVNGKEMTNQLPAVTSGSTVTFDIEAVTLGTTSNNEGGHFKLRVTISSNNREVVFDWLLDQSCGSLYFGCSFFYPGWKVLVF
inactive: saracatinib -0.209 | sotrastaurin -0.124 | alvocidib -0.161 | Tubastatin A 0.054 | [1] 0.051 | defactinib -0.076 | rucaparib 0.026 | [2] 0.036 | encorafenib 0.074 | [3] -0.013 | [4] -0.006 | filanesib -0.049 | zotarolimus 0.016 | idasanutlin 0.039 | alisertib 0.005 | [5] -0.05 | gefitinib 0.018 | [6] 0.014 | lapatinib 0.035 | pictilisib 0.051

CDKN2AIP (UniProt Q9NXV6)
UniProt Q9NXV6, sequence (Q9NXV6 whole entry, looked up): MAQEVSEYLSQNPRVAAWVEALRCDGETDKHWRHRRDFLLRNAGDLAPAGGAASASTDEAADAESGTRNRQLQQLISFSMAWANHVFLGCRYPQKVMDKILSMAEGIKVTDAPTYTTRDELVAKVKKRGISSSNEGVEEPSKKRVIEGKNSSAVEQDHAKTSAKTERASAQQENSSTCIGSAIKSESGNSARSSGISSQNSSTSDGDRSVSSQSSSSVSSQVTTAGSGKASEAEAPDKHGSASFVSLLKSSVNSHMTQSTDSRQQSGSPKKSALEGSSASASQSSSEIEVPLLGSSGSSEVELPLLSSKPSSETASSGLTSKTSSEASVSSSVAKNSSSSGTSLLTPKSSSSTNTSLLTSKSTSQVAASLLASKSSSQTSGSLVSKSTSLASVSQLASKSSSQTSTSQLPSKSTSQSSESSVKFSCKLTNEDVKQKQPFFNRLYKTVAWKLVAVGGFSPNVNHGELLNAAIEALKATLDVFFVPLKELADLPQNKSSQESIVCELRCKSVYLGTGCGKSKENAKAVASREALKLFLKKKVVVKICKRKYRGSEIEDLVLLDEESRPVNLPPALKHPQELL
inactive: saracatinib 0.057 | sotrastaurin 0.023 | alvocidib 0.018 | Tubastatin A 0.013 | [1] 0.052 | defactinib 0.055 | rucaparib -0.055 | [2] 0.033 | encorafenib 0.02 | [3] -0.029 | [4] 0.059 | filanesib 0.024 | zotarolimus -0.029 | idasanutlin -0.033 | alisertib -0.091 | [5] -0.007 | gefitinib 0.038 | [6] 0.054 | lapatinib 0.042 | pictilisib -0.025

CNN2 (UniProt Q99439)
UniProt Q99439, sequence (Q99439 whole entry, looked up): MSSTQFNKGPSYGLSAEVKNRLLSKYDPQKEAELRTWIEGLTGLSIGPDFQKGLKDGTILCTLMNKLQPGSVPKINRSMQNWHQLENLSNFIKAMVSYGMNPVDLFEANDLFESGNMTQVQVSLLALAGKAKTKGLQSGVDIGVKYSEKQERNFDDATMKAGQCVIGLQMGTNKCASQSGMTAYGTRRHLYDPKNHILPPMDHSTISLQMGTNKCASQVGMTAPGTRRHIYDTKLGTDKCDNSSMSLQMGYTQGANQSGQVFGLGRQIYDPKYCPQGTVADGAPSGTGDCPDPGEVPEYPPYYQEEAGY
inactive: saracatinib 0.004 | sotrastaurin -0.161 | alvocidib -0.024 | Tubastatin A 0 | [1] -0.003 | defactinib -0.087 | rucaparib -0.008 | [2] -0.077 | encorafenib 0.023 | [3] 0 | [4] -0.008 | filanesib -0.058 | zotarolimus -0.002 | idasanutlin -0.029 | alisertib -0.007 | [5] 0.021 | gefitinib 0.012 | [6] -0.065 | lapatinib -0.041 | pictilisib -0.054

CDAN1 (UniProt Q8IWY9)
inactive: saracatinib -0.012 | sotrastaurin -0.03 | alvocidib -0.019 | Tubastatin A 0.009 | [1] -0.029 | defactinib 0.024 | rucaparib 0.085 | [2] -0.006 | encorafenib 0.005 | [3] 0.112 | [4] -0.032 | filanesib -0.017 | zotarolimus 0.008 | idasanutlin -0.088 | alisertib -0.041 | [5] -0.044 | gefitinib -0.034 | [6] 0.185 | lapatinib 0.005 | pictilisib 0.011

CRLS1 (UniProt Q9UJA2)
UniProt Q9UJA2, sequence (Q9UJA2 whole entry, looked up): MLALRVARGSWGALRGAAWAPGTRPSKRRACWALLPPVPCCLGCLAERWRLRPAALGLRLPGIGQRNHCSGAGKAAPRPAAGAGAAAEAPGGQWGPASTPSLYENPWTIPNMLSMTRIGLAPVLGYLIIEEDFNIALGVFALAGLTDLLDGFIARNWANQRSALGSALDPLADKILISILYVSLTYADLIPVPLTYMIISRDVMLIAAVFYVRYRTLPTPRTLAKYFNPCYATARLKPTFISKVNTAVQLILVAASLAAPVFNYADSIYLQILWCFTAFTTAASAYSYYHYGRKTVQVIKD
inactive: saracatinib 0.144 | sotrastaurin -0.282 | alvocidib 0.02 | Tubastatin A -0.079 | [1] 0.043 | defactinib -0.088 | rucaparib -0.088 | [2] -0.052 | encorafenib 0.004 | [3] 0.067 | [4] 0.044 | filanesib -0.125 | zotarolimus 0.005 | alisertib -0.071 | [5] -0.229 | gefitinib 0.021 | [6] 0.075 | lapatinib 0.046 | pictilisib -0.029

CDK5 (UniProt Q00535)
UniProt Q00535, sequence (Q00535 whole entry, looked up): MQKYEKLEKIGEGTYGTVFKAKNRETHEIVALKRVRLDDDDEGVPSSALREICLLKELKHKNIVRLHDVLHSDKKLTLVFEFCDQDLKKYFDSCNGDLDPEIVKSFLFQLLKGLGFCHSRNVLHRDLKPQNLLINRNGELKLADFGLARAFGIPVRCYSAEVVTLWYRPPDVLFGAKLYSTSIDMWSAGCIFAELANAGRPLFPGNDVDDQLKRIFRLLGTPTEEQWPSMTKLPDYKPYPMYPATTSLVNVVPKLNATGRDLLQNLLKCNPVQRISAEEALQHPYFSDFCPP
inactive: saracatinib -0.008 | sotrastaurin 0.094 | alvocidib 0.142 | Tubastatin A -0.013 | [1] 0.029 | defactinib 0.143 | rucaparib 0.05 | [2] 0.006 | encorafenib 0.049 | [3] -0.042 | [4] 0.004 | filanesib 0.024 | zotarolimus -0.003 | idasanutlin -0.099 | alisertib -0.046 | [5] 0.054 | gefitinib 0.002 | [6] 0 | lapatinib -0.033 | pictilisib -0.011

CKS1B (UniProt P61024)
inactive: saracatinib 0.06 | sotrastaurin 0.059 | alvocidib -0.067 | Tubastatin A -0.045 | [1] -0.01 | defactinib -0.054 | rucaparib -0.047 | [2] -0.057 | encorafenib 0.01 | [3] -0.1 | [4] -0.045 | filanesib 0.047 | zotarolimus 0.013 | idasanutlin -0.011 | alisertib -0.012 | [5] -0.048 | gefitinib -0.008 | [6] 0.031 | lapatinib 0.004 | pictilisib -0.007

CHERP (UniProt Q8IWX8)
inactive: saracatinib 0.045 | sotrastaurin -0.167 | alvocidib -0.143 | Tubastatin A 0.119 | [1] -0.006 | defactinib -0.29 | rucaparib 0.022 | [2] -0.046 | encorafenib 0.058 | [3] 0.002 | [4] 0.04 | filanesib 0.266 | zotarolimus 0.051 | idasanutlin 0.063 | alisertib 0.002 | [5] -0.227 | gefitinib -0.02 | [6] 0.002 | lapatinib -0.023 | pictilisib 0.038

CSK (UniProt P41240)
inactive: saracatinib -0.01 | sotrastaurin -0.069 | alvocidib -0.102 | Tubastatin A 0.048 | [1] 0.097 | defactinib -0.105 | rucaparib -0.008 | [2] 0.007 | encorafenib 0.013 | [3] -0.048 | [4] 0.034 | filanesib -0.049 | zotarolimus 0.007 | idasanutlin -0.056 | alisertib -0.018 | [5] 0.024 | gefitinib 0.024 | [6] -0.049 | lapatinib 0.008 | pictilisib 0.02
